# Screening results (PubChem)
# PfHsp90 yeast 2 – growth inhibition of PfHsp90-expressing yeast, primary screen, antimalarial PfHsp90 inhibitor project, S. cerevisiae, BacTiter-Glo luminescence, single point, set 2; inhibition, % at 9.4 µM; 310,000 compounds, 0.32% hits; BacTiter-Glo ATP, 48 h; yeast lacking PDR1 and PDR3 efflux regulators;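 active = every replicate shows inhibition above about 80%, whatever the replicate mean, limit read from the data; inconclusive = mean inhibition reaches the set limit but some replicate falls short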;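 note: 0% = DMSO neutral controls and 100% = 20 µM radicicol positive controls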
# SKKanGAS inh – S. pyogenes SKKanGAS growth inhibitors in kanamycin, primary screen, streptokinase expression inhibitor project, SKKanGAS strain, BacTiter-Glo luminescence | 6 h | inhibition, % at 7.5 µM | AID 1662, 2009 | 300,000 compounds, 1.3% hits;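 active = mean replicate score, as percent of positive control median, at least 50; inconclusive = mean below 50 but one replicate at or above 50; inactive = mean and every replicate below 50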;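 note: strain carries kanamycin resistance gene driven by streptokinase promoter and grows in 40 µg/ml kanamycin; loss of luminescence reflects streptokinase promoter inhibition or plain growth inhibition; 0% = median of DMSO wells and 100% = positive control at its reference dose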
# tim23-1 inh – growth inhibitors of tim23-1 mutant yeast, primary screen, luminescence, uHTS; S. cerevisiae tim23-1 growth, BacTiter-Glo luminescence, 24 h; 330,000 compounds, 1.3% hits; inhibition, % at 20 µM;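 active = growth inhibition of the mutant yeast at or above 50%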;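 note: temperature-sensitive mutant grown at 25 °C; plate controls were DMSO-treated mutant yeast for no effect and medium wells lacking yeast for full effect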
# TIM10 inh – growth inhibitors of isogenic TIM10 control yeast, primary screen, counter-screen for tim10-1 yeast inhibitor project, luminescence, uHTS. S. cerevisiae TIM10 strain growth, BacTiter-Glo luminescence, 24 h. inhibition, % at 10 µM. 330,000 compounds, 1.4% hits. AID 463195, 2010;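 active = inhibition of 40% or more at the single tested concentration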;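 note: wild-type TIM10 isogenic control strain grown at permissive 25 °C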
# tim10-1 inh – growth inhibitors of tim10-1 mutant yeast, primary screen, luminescence, uHTS; inhibition, % at 20 µM; AID 463190, 2010; 330,000 compounds, 2.2% hits; S. cerevisiae tim10-1 ts strain growth, BacTiter-Glo, 24 h;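 active = inhibition of at least 40%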;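 note: mutant grown at 25 °C; 0% = DMSO wells with yeast and 100% = wells holding no yeast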
# tim10-1 conf – growth inhibitors of tim10-1 mutant yeast, confirmation, single concentration, luminescence, S. cerevisiae; shares compounds with tim10-1 inh; S. cerevisiae tim10-1 ts strain growth, BacTiter-Glo, 24 h; inhibition, % at 20 µM; 7,400 compounds, 56% hits; AID 463213, 2010;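 active = inhibition of yeast growth at or above a set limit in either of two repeat tests at 20 µM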;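 note: tim10-1 mutant grown at permissive 25 °C to find synthetic lethal compounds; 0% = DMSO yeast wells and 100% = medium wells without yeast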
# tim10 confirm – growth inhibitors of wild-type TIM10 yeast, confirmation, counter-screen for tim10-1 synthetic lethality project, single concentration, luminescence, S. cerevisiae. shares compounds with TIM10 inh. S. cerevisiae tim10 strain growth, BacTiter-Glo luminescence, 24 h. inhibition, % at 10 µM. 4,600 compounds, 63% hits. AID 463215, 2010;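 active = inhibition of yeast growth at or above a set limit in either of two replicates at 10 µM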;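 note: this counterscreen used the strain with wild-type TIM10; 0% = yeast with DMSO and 100% = medium wells lacking yeast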
# Numbers without * were called inactive; ? = inconclusive; nt = no result given. Sampled rows, rich in hits. Any-hit rate of the full collection: about 4.4%.
SMILES,PfHsp90 yeast 2,SKKanGAS inh,tim23-1 inh,TIM10 inh,tim10-1 inh,tim10-1 conf,tim10 confirm
Cc1ccc(C)c(OCCC(=O)Nc2ccccc2C(=O)NC2CC2)c1,nt,nt,4,-11,-7,nt,nt
Cc1cc2ncn(-c3ncnc4scc(-c5ccccc5)c34)c2cc1C,-38,7,40,41*,50*,45*,37*
CC(=O)c1ccc(NC(=S)NC2CCCC(C)C2C)cc1 (stereo not drawn),2,-11,45,47*,45*,43*,36*
CCOC(=O)c1ccccc1N1C(=O)CSC1=S,-19,-1,42,48*,49*,27,45*
Cc1ccc(/C=C/C(=O)c2ccccc2O)cc1,6,13,34,27,15,nt,nt
CC1CCc2cc(F)cc3c(=O)c(C(=O)O)cn1c23 (stereo not drawn),11,2,9,-5,-4,nt,nt
COc1ccccc1-c1cc(C(F)(F)F)nc(S(=O)(=O)CCCC(=O)Nc2cccnc2Cl)n1,-29,nt,nt,nt,nt,nt,nt
CCN(CC)c1ccc(NC(=O)c2ccc(S(=O)(=O)N3CCOCC3)cc2)cc1,1,nt,14,-1,13,nt,nt
COc1cc(C(C)=O)ccc1Oc1cc(NN2CCCCC2)c([N+](=O)[O-])cc1[N+](=O)[O-],-6,6,28,9,26,nt,nt
O=C(NCCCn1ccnc1)c1ccc(-c2cccc(C(F)(F)F)c2)o1,-9,nt,-13,-10,-21,nt,nt
Oc1cccc(/C=N/N(Cc2ccccc2)c2ccccc2)c1,nt,?,36,48*,53*,26,41*
CCC(=O)N(Cc1ccco1)c1nc(C(=O)Nc2ccc(Cl)cc2)c(C)s1,5,-3,35,44*,46*,35*,38*
O=C(Nc1ccc(F)cc1)c1cccc2c1C(=O)N(Cc1ccccn1)C2,-2,nt,35,44*,68*,65*,-32
CC(C)n1c(-c2ccc(C(C)(C)C)cc2)n[nH]c1=S,-38,7,47,44*,43*,35*,46*
Clc1cnc(N/N=C/c2ccco2)c(Cl)c1,14,-3,0,1,10,nt,nt
Cc1ccc2nc(-c3ccccc3)c(CN3CCN(c4ccccc4F)CC3)n2c1,-17,-5,49,51*,56*,42*,37*
O=C(CCc1ccccc1)N1CCN(c2ccc([N+](=O)[O-])cc2)CC1,18,-5,26,6,2,nt,nt
CC(=O)c1c(C)[nH]c(C(=O)OCC(=O)c2ccc(C)s2)c1C,nt,nt,22,17,3,nt,nt
c1ccc(Oc2cc(-n3cncn3)ncn2)cc1,-37,-1,11,7,25,nt,nt
CC(=O)Oc1c(-c2ccco2)oc2ccccc2c1=O,-48,-1,48,62*,53*,49*,61*
CCCCN(CC)CCCNC(=O)c1cc2cc3ccc(OC)cc3nc2o1,2,5,47,66*,43*,44*,-21
FC(F)(F)Oc1ccc(NC(=S)Nc2ccc(OC(F)(F)F)cc2)cc1,16,72*,49,57*,50*,62*,70*
CCC(NC(=O)CN1CCN(C(=O)c2cccs2)CC1)c1ccc(C)cc1 (stereo not drawn),-17,nt,32,21,28,nt,nt
CCN(CC)Cc1cc2[nH]c3c4ccc(Cl)cc4ncc3c2cc1OC,-25,-2,34,68*,57*,50*,35*
Cc1ccc2oc(C(=O)N3CCCCCC3)c(C)c2c1,-2,-4,33,-15,8,nt,nt
SMILES,PfHsp90 yeast 2,SKKanGAS inh,tim23-1 inh,TIM10 inh,tim10-1 inh,tim10-1 conf,tim10 confirm
N/C(Cc1ccc(Cl)cc1Cl)=N\OC(=O)Cc1ccc(Cl)cc1,8,-14,47,85*,62*,55*,5
Cc1nc(-c2ccccn2)nc(N2CCOCC2)c1Cl,0,0,-11,-3,5,nt,nt
O=C(N1CCN=C1SCc1cccnc1)C12CC3CC(CC(C3)C1)C2,14,3,45,45*,45*,40*,47*
CCn1c2c(c3cc(Br)ccc31)CCC/C2=N\O,-7,5,29,54*,66*,39*,34*
COc1ccc(OC)c(CNn2c(-c3ccccc3F)nc3ccccc3c2=O)c1,-14,8,36,33,35,nt,nt
CCCCc1nc(SCC(=O)N2CCCCC2)c2c(=O)n(C)c(=O)n(C)c2n1,nt,3,26,-27,-2,nt,nt
O=C(CNc1cccc(C(F)(F)F)c1)N/N=C/c1cccc(Br)c1,-28,7,18,49*,44*,24,-28
CS(=O)(=O)Nc1ccc(C(=O)NCCSc2ccc(Cl)cc2)cc1,-7,-4,12,0,12,nt,nt
N/C(Cc1ccc(Cl)cc1Cl)=N\OC(=O)c1ccccc1,nt,10,20,86*,65*,24,84*
CC(C)(C)c1ccc(C(=O)Cn2cnnc2C#N)cc1,34,-7,37,27,29,nt,nt
Cc1ccc(OC(=O)c2ccc3c(=O)n4c(nc3c2)CCC4)cc1,nt,nt,26,12,14,nt,nt
N#CC1(C#N)[C@@H](C(=O)C23CC4CC(CC(C4)C2)C3)C12CCOCC2,15,-5,31,44*,57*,48*,-6
COc1ccc(-c2nc(SCc3ccccc3)n(S(C)(=O)=O)n2)cc1,-9,0,11,33,17,nt,nt
CC(C)c1onc(C(=O)Nc2cccc(Cl)c2)c1[N+](=O)[O-],-7,6,37,41*,45*,37*,39*
CCOC(=O)c1sc(=S)n(CC)c1N,20,-4,7,2,-11,nt,nt
Cc1ccc(NS(=O)(=O)c2cccc(C(=O)Nc3cccnc3)c2)c(C)c1,4,nt,-1,4,-4,nt,nt
Cc1ccc(S(=O)(=O)N2C[C@@H]3[C@H]4CC[C@H](C4)[C@@H]3[C@@H](C)[C@@H]2c2ccn([Si](C(C)C)(C(C)C)C(C)C)c2)cc1,nt,nt,24,-6,11,nt,nt
